Data from PMC10668032, “Altered binding affinity of SIX1-Q177R correlates with enhanced WNT5A and WNT pathway effector expression in Wilms tumor”.
The full ranking holds about 33,000 sequences; the median of “e-score” is about -0.05, and the highest 2% start at about 0.38. This excerpt belongs to a sample that is enriched for the highest values.

What follows are sequences tested against T1, SIX1-Q177R homeodomain (human, UniProt Q15475 108-198, Q177R) (assay: universal protein binding microarray; Universal all-10-mer PBM (8x60K, AMADID 030236), 300 nM GST-tagged protein, Alexa Fluor 488 anti-GST; buffer, salt, pH and temperature not stated (as in Berger); high values mean tight binding). Conditions: protein: ivt; tags: N-terminal GST; dsDNA, one strand shown.
T1 sequence: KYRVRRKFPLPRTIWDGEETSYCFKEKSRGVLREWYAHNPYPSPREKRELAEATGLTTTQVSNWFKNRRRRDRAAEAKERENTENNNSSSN
Procedure, shortened: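 After in vitro transcription/translation, GST-tagged homeodomains were quantified against a recombinant GST standard curve by anti-GST western blot. They were then placed in duplicate at 300 nM final concentration on universal 'all 10-mer' protein binding microarrays of 8×60K format.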

Row | Sequence | binding signal
1 | CCCTAGTA | 0.18 ± 0.00712 E-score
2 | AGACCCTA | 0.195 ± 0.0142 E-score
3 | CTACACGA | 0.388 ± 0.00636 E-score
4 | ACACTTTA | 0.343 ± 0.037 E-score
5 | TCGGTACA | 0.219 ± 0.0249 E-score
6 | ACCCTGCT | 0.19 ± 0.00245 E-score
7 | CCAACACG | 0.377 ± 0.0116 E-score
8 | CACGACAC | 0.448 ± 0.0167 E-score
9 | CTACACAC | 0.297 ± 0.0318 E-score
10 | CTATTACA | 0.215 ± 0.023 E-score
11 | GGGTATTA | 0.161 ± 0.054 E-score
12 | ACAGTGTA | 0.381 ± 0.0259 E-score
13 | CACTCGCA | 0.264 ± 0.0114 E-score
14 | GGAGTAAC | 0.157 ± 0.0575 E-score
15 | CAGTGTCG | 0.444 ± 0.0154 E-score
16 | GTAACAGA | 0.16 ± 0.00854 E-score
17 | TCGATACA | 0.198 ± 0.0102 E-score
18 | CGGGTTCA | 0.175 ± 0.04 E-score
19 | ACCGGTAT | 0.212 ± 0.02 E-score
20 | AACCCACA | 0.157 ± 0.00573 E-score
21 | AAAGTGTG | 0.184 ± 0.0165 E-score
22 | GACACCTC | 0.4825 ± 0.00161 E-score

Row | Sequence | binding signal
23 | GTTTAAAC | 0.3445 ± 0.00099 E-score
24 | CCCCAAGG | 0.218 ± 0.0124 E-score
25 | TAGTAGCA | 0.159 ± 0.00204 E-score
26 | ACACGCGG | 0.402 ± 0.00628 E-score
27 | GAGCGACA | 0.185 ± 0.0595 E-score
28 | GGCACCGA | 0.175 ± 0.0275 E-score
29 | CGAGACAC | 0.389 ± 0.0103 E-score
30 | AAACCCCC | 0.24 ± 0.0528 E-score
31 | GGGGTGGA | 0.159 ± 0.0262 E-score
32 | CGATACCG | 0.233 ± 0.0113 E-score
33 | CCCCCGCC | 0.228 ± 0.0364 E-score
34 | GTACACGA | 0.4189 ± 0.00327 E-score
35 | CACCCGGA | 0.388 ± 0.0297 E-score
36 | GGGGGTAA | 0.354 ± 0.0195 E-score
37 | CACGGTCA | 0.2431 ± 0.00219 E-score
38 | CGGAGTTA | 0.253 ± 0.0116 E-score
39 | CACCATGA | 0.289 ± 0.0156 E-score
40 | ACTACACT | 0.431 ± 0.0136 E-score
41 | ATGCGGTG | 0.295 ± 0.0245 E-score
42 | CGTGTCGC | 0.44 ± 0.0199 E-score
43 | CACTTCCA | 0.202 ± 0.0394 E-score
44 | ACCATACA | 0.3199 ± 0.00166 E-score

Row | Sequence | binding signal
45 | ACCCCGTC | 0.178 ± 0.0222 E-score
46 | AGAGCACC | 0.202 ± 0.0183 E-score
47 | CACTTCAA | 0.265 ± 0.016 E-score
48 | CACTACGA | 0.191 ± 0.00718 E-score
49 | CGCACACG | 0.24 ± 0.0245 E-score
50 | GAGTCACA | 0.26 E-score
51 | CACCGGTA | 0.345 ± 0.00414 E-score
52 | CCCCTCAG | 0.251 ± 0.0116 E-score
53 | ACACGCAG | 0.391 ± 0.00589 E-score
54 | ATACCTAG | 0.196 ± 0.0172 E-score
55 | CGCCGTAC | 0.178 ± 0.00701 E-score
56 | TGCCGACA | 0.177 ± 0.00329 E-score
57 | CCGACCAG | 0.161 ± 0.0337 E-score
58 | AACACCCG | 0.466 E-score
59 | GAGAATAC | 0.194 ± 0.00365 E-score
60 | GGTTAACA | 0.224 ± 0.0235 E-score
61 | CACCGCTG | 0.249 ± 0.0245 E-score
62 | GGAGTCCC | 0.171 ± 0.00561 E-score
63 | GATGATAC | 0.242 ± 0.0302 E-score
64 | ACACTAGC | 0.364 ± 0.0183 E-score
65 | CACCACAG | 0.322 ± 0.0259 E-score
66 | CTTAACAC | 0.435 ± 0.00897 E-score

Row | Sequence | binding signal
67 | GTATCACA | 0.3 ± 0.034 E-score
68 | GCAACACC | 0.4669 ± 0.000587 E-score
69 | GGCGTTAC | 0.154 ± 0.00446 E-score
70 | GGTGGGTA | 0.165 ± 0.0261 E-score
71 | ACCGTGTA | 0.4376 ± 0.00046 E-score
72 | TAACACGA | 0.399 ± 0.00944 E-score
73 | CACCTAGG | 0.225 ± 0.0248 E-score
74 | AGGTGTAA | 0.463 ± 0.021 E-score
75 | ACCCCTCA | 0.289 ± 0.021 E-score
76 | CACTCCAG | 0.225 ± 0.00445 E-score
77 | ACCTTACC | 0.155 ± 0.0397 E-score
78 | CCTGTGAC | 0.194 ± 0.0117 E-score
79 | ACCGGACA | 0.245 ± 0.00259 E-score
80 | ACCAGGTA | 0.241 ± 0.0242 E-score
81 | AACTCCCG | 0.181 ± 0.0506 E-score
82 | ATAGTGTG | 0.188 ± 0.00817 E-score
83 | CAAGGGTG | 0.252 ± 0.0109 E-score
84 | TAGTGACA | 0.211 ± 0.0357 E-score
85 | ATACCGCG | 0.238 ± 0.0151 E-score
86 | GCACCCAA | 0.154 ± 0.0464 E-score
87 | AGGGGTAT | 0.3 ± 0.0125 E-score
88 | GGCACACC | 0.351 ± 0.0301 E-score

Row | Sequence | binding signal
89 | AATACCCT | 0.171 ± 0.00453 E-score
90 | GGGTGCGA | 0.181 ± 0.00744 E-score
91 | GGAGTCGA | 0.227 ± 0.0424 E-score
92 | TATACCCA | 0.192 ± 0.0317 E-score
93 | ACTTGGTG | 0.2882 ± 0.00137 E-score
94 | ACGTGTTC | 0.3144 ± 0.00304 E-score
95 | TCAGGGGA | 0.165 ± 0.0187 E-score
96 | AACGTGTG | 0.154 ± 0.0123 E-score
97 | CGTTACAC | 0.424 ± 0.0188 E-score
98 | AAGGGTCG | 0.188 ± 0.0266 E-score
99 | GGCGTCAA | 0.177 ± 0.0347 E-score
100 | GGGTTGTA | 0.169 ± 0.0161 E-score
101 | CGCACCGC | 0.209 ± 0.0348 E-score
102 | AGTCACAC | 0.326 ± 0.0101 E-score
103 | GTATCAAC | 0.256 ± 0.0174 E-score
104 | GTATCGCA | 0.234 ± 0.0133 E-score
105 | GTATCAGA | 0.284 ± 0.0131 E-score
106 | CACACGGG | 0.332 ± 0.0383 E-score
107 | GTGTGCCA | 0.242 ± 0.0264 E-score
108 | GCTACCCC | 0.23 ± 0.0172 E-score
109 | CAGCACCG | 0.242 ± 0.0129 E-score
110 | CACCAGAC | 0.338 ± 0.00569 E-score
